Screening data: PubChem, The Scripps Research Institute Molecular Screening Center
This is a sample that favours compounds with a hit; in the whole collection about 1.1% have one here.
HTR5A ag ctr – HTR5A agonism, opioid heterodimer counter-screen; activation, % at 9.3 µM; P47898; 340,000 tested, 0.61% active; HTR5A agonist assay, luminescence, cell-based; AID 504692; in the data active means activation mostly above about 9.5%, no sharp cut-off; inactive means mostly below about 7.6%;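 further: 0% = cells with vehicle only and 100% = reference agonist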
Target sequence (P47898 whole entry, looked up): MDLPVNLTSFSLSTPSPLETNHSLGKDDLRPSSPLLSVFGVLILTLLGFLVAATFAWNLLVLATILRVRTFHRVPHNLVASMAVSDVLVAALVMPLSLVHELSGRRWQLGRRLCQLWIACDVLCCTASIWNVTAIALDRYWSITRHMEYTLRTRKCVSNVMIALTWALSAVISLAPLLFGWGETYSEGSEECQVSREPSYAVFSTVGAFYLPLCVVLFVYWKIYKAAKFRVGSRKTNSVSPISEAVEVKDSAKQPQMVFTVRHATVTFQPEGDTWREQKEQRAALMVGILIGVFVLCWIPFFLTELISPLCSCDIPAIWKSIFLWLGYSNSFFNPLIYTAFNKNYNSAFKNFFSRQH
MOR-DOR ag – agonists of human mu-delta opioid receptor heterodimerization; cells, OPRM1-OPRD1 heterodimerization, luminescence; activation, % at 9.3 µM; P35372+P41143; AID 504326; 340,000 tested, 0.3% active; in the data active means activation above about 18%;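 further: 0% = vehicle-treated cells and 100% = reference agonist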
HTR5A inv ctr – counter-screen for OPRM1-OPRD1 inverse agonists: human HTR5A inverse agonism; 340,000 tested, 0.083% active; P47898; HTR5A cell line, luminescence; inhibition, % at 9.3 µM; in the data active means inhibition mostly above about 23%, no sharp cut-off; inactive means mostly below about 18%;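 further: 0% = cells with DMSO and 100% = no-cell wells with DMSO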
OPRM1-OPRD1 inv – mu-delta opioid heterodimer inverse agonism; P35372+P41143; cell-based MOR-DOR heterodimer luminescence; inhibition, % at 9.3 µM; 340,000 tested, 0.21% active; AID 504357; in the data active means inhibition above about 22%, passing the limit was not always enough;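 further: 0% = cells with DMSO and 100% = wells without cells with DMSO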
OPRM1-D1 inv cf – confirmation of human OPRM1-OPRD1 heterodimerization inverse agonists; AID 504900; 580 tested, 20% active; cells expressing OPRM1/OPRD1 heterodimer, luminescence; shares compounds with OPRM1-OPRD1 inv; inhibition, % at 9.3 µM; in the data active means inhibition above about 32%;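 further: 0% = cells with DMSO and 100% = wells lacking cells with DMSO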
HTR5A inv count – inverse agonist of human HTR5A in OPRM1-OPRD1 counter-screen. shares compounds with OPRM1-OPRD1 inv. HTR5A-expressing cells, luminescence, inverse agonism. inhibition, % at 9.3 µM. 580 tested, under 10 active. AID 504914; call rule not given here;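 further: 0% = cells with DMSO and 100% = no-cell wells with DMSO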
* = called active by the depositor; i = inactive; nt = no result given.

SMILES	HTR5A ag ctr	MOR-DOR ag	HTR5A inv ctr	OPRM1-OPRD1 inv	OPRM1-D1 inv cf	HTR5A inv count
O=C(COC(=O)CN1C(=O)C(=O)c2ccccc21)OCN1C(=O)c2ccccc2C1=O	0	-8	-4	40*	19	-3
Cc1ccc(C(=O)NCCN2C3=NC[C@@H](Cc4ccccc4)N3C[C@H]2Cc2ccc(O)cc2)cc1Br	5	0	5	2	nt	nt
COc1cccc(C2SCC(=O)N2c2ccc(C)cc2)c1OC (stereo not drawn)	0	-2	0	15	nt	nt
COc1ccc(C2N=C(c3ccccc3)C(C)(C)N2O)cc1 (stereo not drawn)	-1	-8	-23	43*	12	0
Cc1ccc(NCN2C(=O)C(=O)c3ccccc32)nc1	-5	-14	-13	70*	59*	17
Cc1ccccc1-c1nnc(SCCC(=O)N2CCOCC2)o1	0	-2	0	8	nt	nt
COc1ccc2nc(SCc3cccc(C)c3)nc(C)c2c1	-6	2	13	-11	nt	nt
CCOC(=O)CSc1n[nH]c(=O)n1CCc1ccccc1	2	0	-8	-2	nt	nt
COCCC(=O)N1CCC(Oc2ccc(C(=O)N3CCCC(COC)C3)cc2)CC1 (stereo not drawn)	-1	-1	2	3	nt	nt
Cc1ccc(CCNC(=O)C2CCC(=O)N2Cc2ccc(F)cc2)cc1 (stereo not drawn)	-2	-1	7	5	nt	nt
CCCN1CCC(N(CCc2ccccc2)Cc2ccccc2)CC1	-5	1	16	-7	nt	nt
O=C(NNS(=O)(=O)c1ccccc1)c1ccc(F)cc1	0	-2	1	8	nt	nt
Cc1nn(CCC(=O)NNC(=S)Nc2ccc(F)cc2)c(C)c1Br	-3	-8	-27	44*	2	7
O=C(NC(Cc1ccccc1)C(=O)O)C1CCCCC1 (stereo not drawn)	-5	1	-13	-7	nt	nt
O=C(CSc1nc2ccccc2c(=O)[nH]1)c1ccc(O)c(O)c1	6	0	10	2	nt	nt
COc1cccc(C(=O)OCC(=O)c2ccc(S(=O)(=O)N3CCCCC3)cc2)c1OC	-3	-5	8	30*	-31	7
COc1ccc2cc3cc(C(=O)NC(C)C)oc3nc2c1	0	-1	9	4	nt	nt
O=c1c2cc(Br)ccc2[nH]c(=S)n1Cc1ccccn1	-1	-11	2	64*	-93	-20
CCCc1cc(=O)oc2cc(C)c3c(C)coc3c12	12	3	3	-14	nt	nt
FC(F)(F)c1cnc(NNC(=S)Nc2cccnc2)c(Cl)c1	-7	-12	29	66*	45*	42
Nc1nc(Br)c2ccccc2c1-c1ccccc1	4	5	-12	-27	nt	nt
O=C1N=c2ccccc2=C1c1c(O)n(-c2cccc(F)c2)[nH]c1=O	-7	-6	19	36*	-44	10
Cc1cc(C(=O)OCC(=O)c2cccc([N+](=O)[O-])c2)c2ccccc2n1	-8	-12	-3	60*	38*	18
CCN(CC)C(=O)CN1C(=O)C(=O)c2ccccc21	-1	-8	3	38*	14	8
O=C1Nc2ccccc2C1=Nc1ccc(-c2nnc3n2CCCCC3)cc1	-2	-7	6	35*	40*	3
SMILES	HTR5A ag ctr	MOR-DOR ag	HTR5A inv ctr	OPRM1-OPRD1 inv	OPRM1-D1 inv cf	HTR5A inv count
CCN(CC)c1ccc(N=C2C(=O)Nc3ccccc32)cc1	-3	-5	10	24	nt	nt
COc1cccc(C2CC(=O)Nc3cc(OC)c(OC)cc32)c1 (stereo not drawn)	1	-1	-4	6	nt	nt
O=C(Nc1c(F)cc(F)cc1Br)C1CCCO1 (stereo not drawn)	0	-2	1	9	nt	nt
Cc1ccc(NC(=S)NCc2ccc(F)cc2)cc1	7	0	-19	1	nt	nt
O=C1NC(=Nc2ccccc2)c2ccc([N+](=O)[O-])cc21	3	4	-24	-18	nt	nt
Cc1nc2c3ccccc3n(CC(=O)c3ccc(F)cc3)c(=O)n2n1	-8	-6	24	31*	i	-19
Cc1cccc(NC(=S)NCC2CCCO2)c1 (stereo not drawn)	-3	-3	7	17	nt	nt
CC(C)N1CCNCC1	-3	0	12	3	nt	nt
Cc1cc(C(=O)OCC(=O)c2ccc(Cl)c([N+](=O)[O-])c2)c2cccc(C)c2n1	-2	-7	3	34*	-40	-9
O=C(Nc1c(C(=O)O)[nH]c2ccccc12)NC1CCCCC1	1	-7	4	32*	-74	-7
O=C1c2ccccc2-c2nccnc21	-5	-14	39*	80*	87*	11
Cc1cccc(C)c1NC(=O)C(NC=O)c1ccc(Cl)cc1 (stereo not drawn)	5	-7	-14	33*	3	2
CC(Oc1ccccc1)C(=O)N=Nc1c(O)[nH]c2ccc([N+](=O)[O-])cc12 (stereo not drawn)	-4	-6	10	45*	17	-8
CCOC(=O)C1CCN(C(=O)C2CCN(C(=O)c3ccc([N+](=O)[O-])cc3)CC2)CC1	6	-5	-13	26	nt	nt
O=C(/C=C/c1ccccc1)C1=C(O)C(=O)N(CCO)C1c1ccccc1[N+](=O)[O-] (stereo not drawn)	-4	-10	20	52*	-427	-37
NC(=O)CC(NC(=S)NCc1ccccc1)C(=O)O (stereo not drawn)	-4	-3	-5	17	nt	nt
COc1ccc2c(c1)C(=O)C(=O)N2	-9	-12	31*	63*	-45	-108
COc1cccc([C@@H]2Oc3ccc(OC)cc3C(=O)[C@H]2O)c1	-3	-6	4	35*	19	9
COc1ccc(C)cc1N(CC(=O)N1CCc2ccccc2C1)S(C)(=O)=O	-2	-1	7	4	nt	nt
Cc1nnsc1C(=O)NNc1ccc(C(C)(C)C)cc1	2	-15	-10	77*	-27	10
OC1=C(O)c2nc3ccccc3nc21	2	-15	-33	84*	73*	-17
O=S(=O)(Nc1cccc2ncccc12)c1cccs1	-10	-10	21	47*	-196	-13
Cc1ccc(C(=O)COC(=O)CCC(=O)Nc2cc(Cl)ccc2Cl)cc1[N+](=O)[O-]	-13	-12	33	52*	36*	10
COc1ccc(-c2nc(-c3cccs3)c(-c3cccs3)[nH]2)cc1OC	0	-5	7	30*	i	4
